Screens (PubChem BioAssay)
In the library only some 0.98% were active in any assay of this set; here they are far more common.
RTF Ca sens inh: cardiac RTF calcium desensitization | P19429+P45379 | 340,000 tested, 0.12% active | AID 493244 | inhibition, % at 7.15 µM | IANBD-labeled cardiac RTF, Ca2+ fluorescence;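 active = inhibition above the mean inhibition of all tested compounds plus 3 SD, cut at about 17% in these data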;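 note: assay run at fixed EC70 calcium of 1.6 mM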
eLon inh: E. coli protease La inhibition. AID 602123. 360,000 tested, 0.42% active. inhibition, % at 7.94 µM. purified E. coli Lon protease, fluorescence polarization; in the data active = inhibition above about 13%, passing the limit was not always enough;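 note: 0% = enzyme with probe and DMSO and 100% = no enzyme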
Target sequence (P0A9M0 whole entry, looked up): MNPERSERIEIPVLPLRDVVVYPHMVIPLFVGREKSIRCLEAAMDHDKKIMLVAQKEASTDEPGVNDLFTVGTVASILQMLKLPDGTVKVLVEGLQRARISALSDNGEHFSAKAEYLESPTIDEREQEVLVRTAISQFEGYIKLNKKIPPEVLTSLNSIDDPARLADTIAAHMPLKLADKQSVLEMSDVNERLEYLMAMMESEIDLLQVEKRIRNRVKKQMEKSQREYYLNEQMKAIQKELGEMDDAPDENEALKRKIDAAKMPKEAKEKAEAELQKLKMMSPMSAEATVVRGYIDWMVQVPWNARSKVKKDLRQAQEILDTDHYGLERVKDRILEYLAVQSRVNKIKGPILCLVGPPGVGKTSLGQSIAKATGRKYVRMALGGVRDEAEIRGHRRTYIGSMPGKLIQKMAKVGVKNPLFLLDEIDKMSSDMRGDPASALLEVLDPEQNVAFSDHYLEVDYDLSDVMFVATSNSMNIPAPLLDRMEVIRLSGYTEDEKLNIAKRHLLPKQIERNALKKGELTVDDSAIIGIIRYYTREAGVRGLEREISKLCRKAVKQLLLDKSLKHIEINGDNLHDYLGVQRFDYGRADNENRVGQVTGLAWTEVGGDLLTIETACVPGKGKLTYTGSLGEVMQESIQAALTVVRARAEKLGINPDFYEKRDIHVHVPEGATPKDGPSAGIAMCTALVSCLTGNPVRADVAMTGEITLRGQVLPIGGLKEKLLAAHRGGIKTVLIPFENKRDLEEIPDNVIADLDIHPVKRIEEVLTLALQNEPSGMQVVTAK
cardiac RTF act: cardiac RTF calcium sensitization | P19429+P45379 | IANBD-labeled TnC RTF fluorescence at EC20 calcium; 0% EC20 calcium, 100% full calcium | activation, % at 7.2 µM | 340,000 tested, 0.24% active;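 active = activation above the mean over all tested compounds plus 3 SD, cut at about 30% in these data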;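 note: rise in fluorescence read as greater calcium sensitivity of cardiac thin filaments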
C-LANA FP: KSHV C-LANA DNA binding inhibition | 340,000 tested, 0.078% active | MBP-C-LANA/FAM-LBS DNA binding, fluorescence polarization | AID 504423 | inhibition, % at 9 µM;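 active = highest replicate inhibition at or above 60% at 9 µM, even if other replicates fall short; inactive = all replicates below 60% inhibition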;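 note: 0% = neutral control wells and 100% = 4 µM acridine orange control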
EBV gp42 block: inhibitors of Epstein-Barr virus glycoprotein 42; inhibition, % (tested at 21.74 µM); Q1HVG2; 220,000 tested, 0.42% active; Fluorescence polarization binding assay, mP read-out; in the data active = inhibition above about 50%
Keap1-Nrf2 PPI: inhibitors of human Keap1-Nrf2 protein-protein interaction. Q14145. 340,000 tested, 0.15% active. inhibition, % at 9.4 µM. Keap1 Kelch-Nrf2 peptide fluorescence polarization, 1536-well. AID 504523; in the data active = inhibition above about 12%;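 note: human Keap1 Kelch domain with fluorescein labeled Nrf2 9mer peptide probe; 0% = neutral control wells and 100% = peptide positive control; higher means more block of Keap1 binding to Nrf2 peptide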
RTF inh confirm: cardiac RTF calcium sensitivity inhibition, confirmation; AID 504635; 360 tested, 8% active; inhibition, % at 7.15 µM; shares compounds with RTF Ca sens inh; reconstituted cardiac thin filaments, calcium sensitivity fluorescence; in the data active = inhibition above about 18%
* marks the source's active call; other numbers are inactive results; i = inactive; x = no result given; + = active, no number; ! = repeats disagree.

SMILES	RTF Ca sens inh	eLon inh	cardiac RTF act	C-LANA FP	EBV gp42 block	Keap1-Nrf2 PPI	others
Cc1cc(Cl)ccc1OC(C)C(=O)O (centres undefined)	20*	-15	5	3	-11	1
CCCNS(=O)(=O)c1ccc(OCC(=O)N2CCN(Cc3ccc4c(c3)OCO4)CC2)cc1	18*	-4	3	-1	-9	-3	RTF inh confirm=-3
C=CCN1C(=O)/C(=C/c2cccs2)C(=O)NC1=S	7	-20	7	-3	-12	4
CCOC(=O)[C@@]1(C#N)[C@@H]2C=CC(C(N)=O)=CN2[C@@H](C(N)=O)[C@@H]1c1cccc(Cl)c1	-7	-2	17	3	6	1
CN(C)[C@@H]1C(=O)C(C(N)=O)=C(O)[C@@]2(O)C(=O)C3=C(O)c4c(O)cccc4[C@@](C)(O)[C@H]3[C@H](O)[C@@H]12	20*!	37	-18	124*	4	-2
CCCCCCCCC(=O)NCc1ccc(O)c(OC)c1	19*	-2	3	1	x	-1	RTF inh confirm=-3
O=P(O)(O)CN1CCNCCN(CP(=O)(O)O)CCNCC1	5	11	-5	-1	x	-6
CC(=O)c1ccc2c(c1)C1C(Cl)C(Sc3ccccc3[N+](=O)[O-])CC1C(C(=O)O)N2 (centres undefined)	16	22*	-18	8	26	-5
CCCCCn1c(=O)c(C(=O)NCCc2ccccc2)c(O)c2ccccc21	-7	-10	-6	2	x	0
O=C1NC(=S)NC(=O)C1=Cc1ccc2c(c1)CCN2CCCCl	x	-11	x	x	71*	x
COC(=O)C1=C(c2ccc(OCc3ccccc3)cc2)C[C@@H]2CC[C@H]1N2C(=O)NCCc1ccc(F)cc1	x	-2	x	x	x	x
C[CH2][Hg][S]c1ccccc1C(=O)O	+	0	i	0	x	i	RTF inh confirm=i
Cc1ccccc1N1C(=O)NC(=O)/C(=C\c2ccc3c(c2)CCCN3Cc2ccccc2)C1=O	-29	-14	4	1	171*	-11
COc1ccc(C=C2C(=O)NC(=S)NC2=O)cc1OC	-1	-17	5	-2	x	-4
CN1C(=O)C(=Cc2ccc(N3CCCCC3)o2)C(=O)N(C)C1=S	-7	-213	14	-1	-146	-5
O=C1NC(=O)C2(CCN(c3ccccc3)CC2)C(=O)N1	-8	5	0	0	x	-2
Cc1ccccc1-c1ccc2n1Cc1cnnn1-c1ccccc1-2	-2	-2	-3	5	x	7
COC(=O)C1=C(c2ccc(OCc3ccccc3)cc2)C[C@@H]2CC[C@H]1N2C(=O)NC1CCN(Cc2ccccc2)CC1	3	1	-5	-1	x	1
O=C1NC(=O)N(Cc2ccco2)C(=O)/C1=C/c1ccc(-c2cccc([N+](=O)[O-])c2)o1	14	-13	-13	7	91*	2
c1cc2c(cc1-c1ccc3c(c1)OCO3)CNCc1cnnn1-2	x	-8	x	x	x	x
CCC1(C)OC(c2ccccc2)=C/C(=C/C=C2C(=O)NC(=O)NC2=O)O1 (centres undefined)	-163	-479	123*	-3	-117	-16
C=CCN1C(=O)/C(=C/c2ccc(N3CCOCC3)o2)C(=O)NC1=S	-35	-144	66*	-26	-302	-53
CCN1/C(=C\C=C\C2=[N+](CC)c3ccccc3C2(C)C)C(C)(C)c2ccccc21	i	+	895*	-43	7	-372
NCCc1cc(O)c(O)cc1O	26*!	2	-9	2	x	1	RTF inh confirm=3
O=c1[nH]c(=O)n(Cc2ccccc2Cl)c(O)c1/C=C1/C=CC=N1	1	-40	0	1	58*	-1
SMILES	RTF Ca sens inh	eLon inh	cardiac RTF act	C-LANA FP	EBV gp42 block	Keap1-Nrf2 PPI	others
CC12Cc3cn[nH]c3C=C1CCC1C2CCC2(C)C1CCC2(C)O (centres undefined)	4	-11	-5	-1	x	-6
COc1cc(CNCCc2ccc3c(c2)OCO3)ccc1O	-4	-6	0	-1	x	-7
COC(=O)C1=C(c2ccc(OCc3ccccc3)cc2)C[C@@H]2CC[C@H]1N2C	x	-7	x	x	x	x
Cc1cc(/C=C2\C(=O)NC(=O)N(c3cccc(Br)c3)C2=O)c(C)n1C	-4	-34	12	3	111*	5
Nc1cc2nc3ccccc3nc2cc1N	-1	6	3	13	179*	3
CCOCCCn1c(N)c(C(=O)Nc2sc3c(c2C(=O)OC)CCCC3)c2nc3ccccc3nc21	-35	-58	52*	-1	5	-10
CN1CCN(Cc2ccc(N)cc2)CC1	-13	-4	1	-1	-4	-3
CC[C@H](C)/C=C(C)/C=C/C1=CC2=C(Cl)C(=O)[C@](C)(OC(C)=O)C(=O)C2=CO1	39*	12	-35	23	x	-9	RTF inh confirm=21*
Cc1nc2cc(F)ccc2n1C1CCN(Cc2nnnn2CCc2ccccc2)CC1	18*	-3	3	0	2	1	RTF inh confirm=-3
NC(=O)c1ccc(OCCC(O)N2CC=C(c3ccc(F)cc3)CC2)cc1 (centres undefined)	95*	3	-2	-1	x	0	RTF inh confirm=-4
COC(=O)[C@@]1(C#N)[C@@H]2C=CC(C(C)=O)=CN2[C@@H](C(N)=O)[C@@H]1c1ccc(F)cc1	-15	-10	15	3	119*	3
C[C@]12CCC(=O)C=C1C=CC1C2CC[C@@]2(C)C1CC[C@@H]2O (some centres undefined)	2	-10	11	-3	x	1
O=C1NC(=S)N(Cc2ccco2)C(=O)/C1=C\c1cccs1	x	x	x	x	72*	x
CCOC(=O)[C@@]1(C#N)C(c2ccc(Cl)c(Cl)c2)[C@H](C(N)=O)N2C=C(C(C)=O)C=C[C@H]21 (some centres undefined)	-12	-27	0	2	102*	-1
COc1ccc(CN2Cc3cnnn3-c3ccccc3C2C)cc1 (centres undefined)	-7	0	-6	0	x	2
COCCCNP1(=O)OCC(C)([N+](=O)[O-])CO1 (centres undefined)	1	0	1	-2	x	-2
Cc1cc(C)c(Cn2c(C(=O)O)c(C=O)c3ccccc32)c(C)c1	-62	-141	64*	-8	-130	-69
c1ccc(CN2Cc3ccccc3-n3nncc3C2)nc1	x	9	x	x	x	x
O=S(=O)(c1ccccc1)C1CN1c1c(F)c(F)c(F)c(F)c1F (centres undefined)	x	-7	x	x	x	x
C[C@]12CCC3C(CC[C@H]4C[C@@H](O)CC[C@]34C)C1=CC[C@@H]2O (some centres undefined)	x	4	x	x	x	x
